# In the library only some 2.4% were active in any assay of this set; here they are far more common.
# D2 antag: antagonists of human D2 dopamine receptor; P14416; HEK293 TREx D2 cells, calcium flux, dopamine EC80; inhibition, % at 10 µM; hit rate 2% among 340,000; in the data active = inhibition above about 30%; inactive = below that, where a call was filed; also: 0% is about no effect
# Target sequence (P14416 whole entry, looked up): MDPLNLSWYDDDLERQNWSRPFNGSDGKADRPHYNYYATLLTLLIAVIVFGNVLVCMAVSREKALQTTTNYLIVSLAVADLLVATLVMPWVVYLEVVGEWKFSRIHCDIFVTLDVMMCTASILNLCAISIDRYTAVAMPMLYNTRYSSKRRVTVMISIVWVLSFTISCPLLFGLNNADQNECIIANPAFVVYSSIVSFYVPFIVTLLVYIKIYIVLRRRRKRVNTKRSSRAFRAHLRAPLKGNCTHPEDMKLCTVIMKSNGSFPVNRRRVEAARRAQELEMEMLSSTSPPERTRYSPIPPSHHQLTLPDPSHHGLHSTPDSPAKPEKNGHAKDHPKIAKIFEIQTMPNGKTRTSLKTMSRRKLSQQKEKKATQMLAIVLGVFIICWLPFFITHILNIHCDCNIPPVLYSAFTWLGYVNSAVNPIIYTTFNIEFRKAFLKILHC
#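 In this primary screen, negative modulation is detected by tracking calcium flux after an EC80 dopamine challenge in inducible HEK293 T-REx D2 cells preexposed to test compound for 180 s.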
# D2 ag-1: agonists of human D2 dopamine receptor | P14416 | hit rate 0.53% among 340,000 | HEK293 T-REx D2 cells, calcium flux agonist mode | activation, % at 2 µM;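 active = activation over 3 SD above normal in the single-dose calcium agonist read, cut at about 30% in these data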; also: 0% is about no effect
#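 In this primary screen, compounds producing a positive calcium signal within 180 s of addition to tetracycline-induced, force-coupled HEK293 Trex D2 cells are flagged; cells are dye-loaded with a no-wash calcium kit beforehand.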
# D2 ag-2: human D2 receptor agonism in beta-arrestin assay; P14416; DiscoveRx PathHunter D2 beta-arrestin, luminescence, 90 min; 100% = 57 uM dopamine signal; activation, % (concentration not given with the values); hit rate 0.084% among 360,000; in the data active = activation above about 40%; inconclusive = between about 15% and that limit
#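 Agonist mode: compounds alone added to overnight-plated D2 PathHunter cells for 90 min at 37 C, with 57 uM final dopamine (EC100) defining full response. Beta-arrestin recruitment detected by chemiluminescent reagent, read after 1 h at ambient temperature.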
# D2 PAM-1: positive allosteric modulators of human D2 dopamine receptor. HEK293 T-REx D2, calcium flux, EC20 dopamine potentiation. P14416. potentiation, % at 10 µM. hit rate 0.34% among 340,000;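 active = potentiation over 3 SD above the plate norm, cut at about 30% in these data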; also: 0% is about no effect
#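 Primary screen. Calcium kinetics in induced HEK293 T-REx D2 cells: compound pre-addition 180 s, EC20 dopamine, 180 s more.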
# D2 PAM-2: potentiates the human D2 dopamine receptor allosterically; AID 624464; DiscoveRx D2 beta-arrestin cells, luminescence, 90 min; 100% = 57 uM dopamine signal; potentiation, % (no concentration beside the values); P14416; hit rate 0.23% among 360,000; in the data active = potentiation above about 50%; inconclusive = mostly about 30% to 49%
#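 PathHunter beta-arrestin assay in DiscoveRx D2 cells. Compounds were added with an EC20 of dopamine (50 nM final) for 90 min at 37 deg C. Luminescence was read 1 h after detection reagent, with 57 uM dopamine as the EC100 control.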
# An asterisk follows results filed as active; ? = inconclusive; . = not tested or not shown; ! = a repeat was not active.
SMILES,D2 antag,D2 ag-1,D2 ag-2,D2 PAM-1,D2 PAM-2
CCN(CC)S(=O)(=O)c1ccc(C(=O)N2CCN(CCN3C(=O)c4cccc5cccc(c45)C3=O)CC2)cc1,1.2,1.3,.,5.7,.
COc1ccc(S(=O)(=O)c2cn(CC(=O)Nc3cc(C)ccc3C)c3ccccc3c2=O)cc1,.,0.2,.,-16.8,.
COc1ccc(OC)c(N2C(=O)CC(Cc3ccc(Cl)cc3)C2=O)c1 (stereo unspecified),-22.1,0.6,-2.3,29.4,-13.1
Cc1cscc1-c1ccc(C(=O)Nc2c(C)cccc2C)o1,.,.,-6.5,.,-7.3
CCCCNC(=O)C1(C)CCN1C(=O)c1cc(C)n(C(C)(C)C)n1 (stereo unspecified),.,.,3.4,.,-4.1
Cc1nnc(SCC(=O)NCCN2C(=O)CSC2=O)n1-c1ccccc1,46.7*,0.3,0.1,4.9,3.6
N#CC1=C(N)Oc2cc(O)c(Cl)cc2C1c1ccccc1F (stereo unspecified),-29.4,44.1*,7.9,-4.0,19.3
CCN1CCN(CC(O)COc2cccc(OC)c2)CC1 (stereo unspecified),2.1,-0.3,-0.1,5.0,-12.1
O=C(CCn1cnnn1)Nc1ccc(F)cc1,31.9*,2.2,-3.8,-4.2,-2.1
Cc1ccc(-n2c(COCC(=O)O)nc3cccnc32)cc1,.,2.2,.,5.1,.
Cc1ccccc1C(=O)N1CCC(C(=O)N(C)CCOc2ccccc2)CC1,-3.1,-0.1,-6.9,4.8,-4.0
COc1cc(CN(C)CCc2ccccc2)ccc1OCc1ccccc1,36.3*,18.4,0.9,-11.5,-18.8
O=C(NC1CCN(Cc2ccccc2)CC1)c1ccc2c(c1)OCCCO2,30.3*,0.7,-3.8,-22.9,-30.2
Oc1ccccc1C1Nc2cccc3cccc(c23)N1,-2.5,0.7,13.1,20.4,60.5*
O=C1C(Cl)=C(NCc2cccnc2)C(=O)c2ccccc21,33.7*,0.3,?,7.5,6.6
COc1cc(Cl)ccc1OCc1cc(C(=O)N2CCN(C)C(=O)[C@@H]2C)no1,.,.,0.0,.,3.7
COc1ccc(NS(=O)(=O)c2cccc(C(=O)NC3CCN(Cc4ccccc4)CC3)c2)cc1,16.0,0.4,-0.7,-7.5,-24.0
CC(=O)OC[C@H]1O[C@H](CCO/N=C(\C)CCN2CCCc3nc(C)c(C)cc32)C=C[C@@H]1OC(C)=O,78.2*,65.0*,.,-23.7,.
COc1cc(NC(=O)C(NS(=O)(=O)c2ccc3c(c2)CCCC(=O)N3)C(C)C)cc(OC)c1 (stereo unspecified),.,0.3,.,-0.4,.
Cc1nc2c(-c3ccc(F)cc3)c(C)nn2c(C)c1CCC(=O)N1CCOCC1,-13.2,0.3,-7.2,-18.0,-1.6
Cc1cccc(N2CCN(C(=O)c3cc4ccc5cccnc5c4[nH]3)CC2)c1C,.,0.9,.,0.6,.
Cc1cccc(C)c1OCCn1c(C2CC(=O)N(Cc3ccc(F)cc3)C2)nc2ccccc21 (stereo unspecified),.,1.0,.,9.3,.
Cc1ccc(SCc2cc(-c3ccc(Cl)cc3)no2)cc1,.,.,0.3,31.7*,-7.1
O=C(CSc1ccccc1)NNC(=O)c1ccncc1,57.1*,1.0,-0.2,5.3,0.9
COc1cc2c(cc1OC)C1Cc3ccc(OC)c(OC)c3CN1CC2 (stereo unspecified),79.7*,5.0,-3.6,-22.2,-47.2
SMILES,D2 antag,D2 ag-1,D2 ag-2,D2 PAM-1,D2 PAM-2
O=C(CCS(=O)(=O)c1cccc2nsnc12)N1CCN(Cc2ccc3c(c2)OCO3)CC1,1.5,36.2*,-1.1,-3.8,-7.0
COc1ccc(C(=O)/C=C2\Sc3ccccc3N2C)cc1,40.5*,-0.8,-8.0,-1.2,-12.5
Cc1ccc(C)c(OCC(O)CN2CCC(Cc3ccccc3)CC2)c1 (stereo unspecified),46.7*,-0.4,-7.2,0.3,-15.6
COc1ccc(NC(=O)/C(C#N)=C\c2ccc(N3CCOCC3)o2)cc1,13.3,42.5*,-3.9,-9.3,-11.8
O=C(C[n+]1ccc(-c2ccccc2)cc1)Nc1ccc([N+](=O)[O-])cc1,36.9*,0.8,-4.9,-18.7,-8.9
Cc1nnc(NC(=O)c2ccc(S(=O)(=O)N3CC(C)CC(C)C3)cc2)o1 (stereo unspecified),-4.1,0.2,-6.7,35.3*,-7.7

# Screening results (PubChem BioAssay)
